In PubChem BioAssay (EPA / NIEHS):
Records with an inconclusive call do not appear. The source holds several records for some structures; these can differ, active in one and inactive in another. Activity calls are given as the source filed them. Rule for the calls, unless noted: active = hit-call score of the fitted dose curve at least 0.9, where 1 is the maximum; inconclusive = response in the unintended direction; inactive = score below 0.9.

Columns and labels:
[1] = ATG_TAL_CIS: Attagene CIS-FACTORIAL HepG2 Assay for human TAL Basal Promoter (AID 2282966; active = hit-call score of the fitted dose curve at least 0.9, where 1 is the maximum; inactive = score below 0.9;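 note: background control endpoint measuring basal TAL promoter reporter mRNA not a specific factor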); details: HepG2 Attagene cis-factorial TAL promoter reporter; actives raise or lower the signal
Procedure, shortened: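 Steps: transfect HepG2 with multiple reporter transcription units; dose 24 h; isolate RNA, reverse-transcribe, PCR-amplify, label with 6-FAM, digest with HpaI; resolve by capillary electrophoresis. Bidirectional fitting against DMSO baseline.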

[2] = ATG_TGFb_CIS: Attagene CIS-FACTORIAL HepG2 Assay for human Transforming Growth Factor (TGF) (AID 2282967; active = hit-call score of the fitted dose curve at least 0.9, where 1 is the maximum; inactive = score below 0.9); details: HepG2 Attagene CIS TGFb reporter, mRNA transcription; actives raise or lower the signal
Procedure, shortened: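 Endogenous TGFB1-linked transcription factor activity read as reporter mRNA via RT-PCR and capillary electrophoresis, 24 h after dosing transiently transfected HepG2 cells. Gain or loss of signal fitted relative to DMSO.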

[3] = ATG_VDRE_CIS: Attagene CIS-FACTORIAL HepG2 Assay for human Vitamin D Receptor Element (VDRE) (AID 2282968; active = hit-call score of the fitted dose curve at least 0.9, where 1 is the maximum; inactive = score below 0.9); details: HepG2 VDRE cis-reporter transcription, actives raise or lower the signal
Procedure, shortened: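 Reporter mRNA induction, quantified by capillary electrophoresis of fluorescently labelled RT-PCR products, was read 24 h after dosing HepG2 cells carrying transiently transfected cis-regulated reporter units; gain or loss relative to DMSO.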

[4] = target: Nuclear receptor subfamily 1 group I member 3 (Homo sapiens) (UniProt Q14994); test: ATG_CAR_TRANS: Attagene TRANS-FACTORIAL HepG2 Assay for human Constitutive Androstane Receptor (CAR) (AID 2282969); details: HepG2 Attagene TRANS-FACTORIAL CAR reporter;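 note: activators raise reporter mRNA above DMSO so AC50 marks induction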
Nuclear receptor subfamily 1 group I member 3 (Homo sapiens), sequence (Q14994 whole entry, looked up, the tested form may be a part): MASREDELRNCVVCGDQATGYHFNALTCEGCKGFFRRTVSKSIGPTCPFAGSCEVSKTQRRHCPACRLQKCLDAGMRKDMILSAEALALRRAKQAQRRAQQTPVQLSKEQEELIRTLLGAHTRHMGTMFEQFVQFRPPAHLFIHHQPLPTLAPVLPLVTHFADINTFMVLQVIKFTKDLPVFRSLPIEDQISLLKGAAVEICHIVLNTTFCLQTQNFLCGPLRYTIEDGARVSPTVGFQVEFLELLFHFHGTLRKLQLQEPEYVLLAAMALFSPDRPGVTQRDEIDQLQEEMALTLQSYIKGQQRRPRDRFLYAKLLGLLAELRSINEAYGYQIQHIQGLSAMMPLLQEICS
Procedure, shortened: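 Readout is reporter mRNA induction, quantified by fluorescent primer extension and capillary electrophoresis after RT-PCR. Cells were HepG2 transiently carrying chimeric NR-Gal4 constructs with GAL4-UAS reporters, treated for 24 h; activity scored upward from DMSO.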

[5] = target: Estrogen receptor (Homo sapiens) (UniProt P03372); test: ATG_ERa_TRANS: Attagene TRANS-FACTORIAL HepG2 Assay for human Estrogen Receptor alpha (ERa) (AID 2282970); details: HepG2 Attagene TRANS ERa GAL4 reporter, mRNA
Estrogen receptor (Homo sapiens), sequence (P03372 whole entry, looked up, the tested form may be a part): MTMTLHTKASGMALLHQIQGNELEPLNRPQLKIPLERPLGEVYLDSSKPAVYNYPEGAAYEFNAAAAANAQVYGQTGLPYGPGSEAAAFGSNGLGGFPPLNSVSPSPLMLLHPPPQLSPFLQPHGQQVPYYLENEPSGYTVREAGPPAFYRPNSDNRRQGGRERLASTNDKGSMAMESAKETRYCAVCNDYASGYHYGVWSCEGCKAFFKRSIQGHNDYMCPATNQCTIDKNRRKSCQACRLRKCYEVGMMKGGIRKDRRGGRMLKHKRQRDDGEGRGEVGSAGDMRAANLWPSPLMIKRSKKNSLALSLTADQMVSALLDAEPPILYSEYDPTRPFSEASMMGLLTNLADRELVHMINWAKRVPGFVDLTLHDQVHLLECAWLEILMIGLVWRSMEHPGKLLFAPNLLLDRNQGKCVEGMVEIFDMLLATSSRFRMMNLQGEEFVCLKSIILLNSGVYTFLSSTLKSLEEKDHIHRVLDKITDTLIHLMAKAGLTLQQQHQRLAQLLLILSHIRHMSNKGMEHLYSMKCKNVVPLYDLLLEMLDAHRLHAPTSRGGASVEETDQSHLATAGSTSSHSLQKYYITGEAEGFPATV
Procedure, shortened: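 Multiplexed cell-based reporter format in HepG2: chimeric ERa-Gal4 protein drives GAL4-UAS reporter transcription. Fluorescent reporter mRNA quantified by capillary electrophoresis 24 hours after dosing; endpoint fitted as signal gain against DMSO.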

[6] = target: X-box-binding protein 1 (Homo sapiens) (UniProt P17861); test: ATG_Xbp1_CIS: Attagene CIS-FACTORIAL HepG2 Assay for human X-box Binding Protein 1 (XBP1) (AID 2282972; active = hit-call score of the fitted dose curve at least 0.9, where 1 is the maximum; inactive = score below 0.9); details: HepG2 XBP1 cis-element reporter, Attagene multiplex; actives raise or lower the signal
X-box-binding protein 1 (Homo sapiens), sequence (P17861 whole entry, looked up): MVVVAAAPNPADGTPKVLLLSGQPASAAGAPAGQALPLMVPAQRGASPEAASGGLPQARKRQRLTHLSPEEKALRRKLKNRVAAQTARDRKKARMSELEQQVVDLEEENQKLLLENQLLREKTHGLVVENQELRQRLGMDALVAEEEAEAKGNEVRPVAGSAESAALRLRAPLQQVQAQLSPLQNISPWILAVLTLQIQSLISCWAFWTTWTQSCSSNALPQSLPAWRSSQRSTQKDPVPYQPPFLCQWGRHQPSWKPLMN
Procedure, shortened: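 HepG2 cells transiently transfected with cis-regulated multiple reporter transcription units; endogenous transcription factor activity measured 24 hours after chemical dosing. Reporter mRNA quantified by RT-PCR, 6-FAM primer extension, HpaI digestion and capillary electrophoresis; bidirectional fitting versus DMSO.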

[7] = target: Glucocorticoid receptor (Homo sapiens) (UniProt P04150); test: ATG_GR_TRANS: Attagene TRANS-FACTORIAL HepG2 Assay for human Glucocorticoid Receptor (GR) (AID 2282978); details: HepG2 Attagene TRANS GR reporter, mRNA transcription;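 note: activators score as hits since higher reporter transcript over DMSO is fitted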
Glucocorticoid receptor (Homo sapiens), sequence (P04150 whole entry, looked up, the tested form may be a part): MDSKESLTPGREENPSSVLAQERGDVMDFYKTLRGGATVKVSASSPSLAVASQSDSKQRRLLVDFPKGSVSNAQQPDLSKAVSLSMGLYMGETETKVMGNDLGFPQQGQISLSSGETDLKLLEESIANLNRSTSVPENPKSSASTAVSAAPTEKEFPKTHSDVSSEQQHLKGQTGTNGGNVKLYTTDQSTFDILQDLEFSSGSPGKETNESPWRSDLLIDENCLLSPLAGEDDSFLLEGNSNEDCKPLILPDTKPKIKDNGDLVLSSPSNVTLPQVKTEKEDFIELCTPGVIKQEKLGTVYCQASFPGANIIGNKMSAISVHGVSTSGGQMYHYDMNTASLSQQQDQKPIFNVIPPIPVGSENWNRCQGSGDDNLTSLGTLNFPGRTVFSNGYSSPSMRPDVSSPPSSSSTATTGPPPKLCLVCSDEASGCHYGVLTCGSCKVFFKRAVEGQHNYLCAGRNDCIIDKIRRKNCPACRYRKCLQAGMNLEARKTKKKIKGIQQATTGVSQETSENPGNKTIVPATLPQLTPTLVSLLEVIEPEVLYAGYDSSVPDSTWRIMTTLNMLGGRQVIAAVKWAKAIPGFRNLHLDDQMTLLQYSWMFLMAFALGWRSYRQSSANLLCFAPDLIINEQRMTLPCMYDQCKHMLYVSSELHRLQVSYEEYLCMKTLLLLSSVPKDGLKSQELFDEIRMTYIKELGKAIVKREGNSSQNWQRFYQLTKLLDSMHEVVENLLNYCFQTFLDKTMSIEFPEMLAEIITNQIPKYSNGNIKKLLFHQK
Procedure, shortened: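 Transiently transfected HepG2 cells express chimeric NR-GAL4 proteins acting on GAL4-UAS reporter units. Compounds are applied for 24 h. mRNA induction over DMSO is measured by capillary electrophoresis.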

[8] = target: Bile acid receptor (Homo sapiens) (UniProt Q96RI1); test: ATG_FXR_TRANS: Attagene TRANS-FACTORIAL HepG2 Assay for Farnesoid X Receptor (FXR) (AID 2282979); details: HepG2 Attagene TRANS FXR-GAL4 reporter transcription;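 note: hits raise reporter mRNA above DMSO so AC50 marks FXR activation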
Bile acid receptor (Homo sapiens), sequence (Q96RI1 whole entry, looked up, the tested form may be a part): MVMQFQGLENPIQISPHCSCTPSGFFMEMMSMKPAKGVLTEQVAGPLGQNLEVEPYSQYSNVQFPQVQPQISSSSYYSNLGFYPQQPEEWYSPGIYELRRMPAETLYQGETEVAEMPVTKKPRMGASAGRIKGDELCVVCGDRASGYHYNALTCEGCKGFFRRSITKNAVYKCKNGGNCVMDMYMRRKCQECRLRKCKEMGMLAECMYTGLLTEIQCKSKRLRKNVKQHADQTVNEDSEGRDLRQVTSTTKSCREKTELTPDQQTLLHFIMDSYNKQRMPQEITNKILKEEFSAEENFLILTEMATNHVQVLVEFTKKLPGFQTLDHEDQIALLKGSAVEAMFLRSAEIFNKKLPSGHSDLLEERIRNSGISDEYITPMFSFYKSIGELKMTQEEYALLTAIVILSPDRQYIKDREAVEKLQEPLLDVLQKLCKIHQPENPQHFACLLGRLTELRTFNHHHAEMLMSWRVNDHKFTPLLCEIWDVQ
Procedure, shortened: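 After 24 h chemical treatment of transfected HepG2 cells, GAL4-UAS reporter transcripts driven by an exogenous FXR-GAL4 fusion were measured by RT-PCR and capillary electrophoresis. Increases over DMSO were fitted.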

[9] = target: Oxysterols receptor LXR-alpha (Homo sapiens) (UniProt Q13133); test: ATG_LXRa_TRANS: Attagene TRANS-FACTORIAL HepG2 Assay for human Liver X Receptor alpha (LXRa) (AID 2282980); details: HepG2 Attagene TRANS reporter, LXRa transactivation
Procedure, shortened: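 In this multiplexed TRANS system, compounds act on HepG2 cells carrying GAL4-UAS reporter units and a receptor-GAL4 fusion for 24 h. Induced reporter RNA is amplified, fluorescently labelled and sized by capillary electrophoresis, with DMSO as baseline.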

[10] = target: Oxysterols receptor LXR-beta (Homo sapiens) (UniProt P55055); test: ATG_LXRb_TRANS: Attagene TRANS-FACTORIAL HepG2 Assay for human Liver X Receptor beta (LXRb) (AID 2282981); details: HepG2 Attagene TRANS GAL4-LXRb reporter, mRNA
Oxysterols receptor LXR-beta (Homo sapiens), sequence (P55055 whole entry, looked up, the tested form may be a part): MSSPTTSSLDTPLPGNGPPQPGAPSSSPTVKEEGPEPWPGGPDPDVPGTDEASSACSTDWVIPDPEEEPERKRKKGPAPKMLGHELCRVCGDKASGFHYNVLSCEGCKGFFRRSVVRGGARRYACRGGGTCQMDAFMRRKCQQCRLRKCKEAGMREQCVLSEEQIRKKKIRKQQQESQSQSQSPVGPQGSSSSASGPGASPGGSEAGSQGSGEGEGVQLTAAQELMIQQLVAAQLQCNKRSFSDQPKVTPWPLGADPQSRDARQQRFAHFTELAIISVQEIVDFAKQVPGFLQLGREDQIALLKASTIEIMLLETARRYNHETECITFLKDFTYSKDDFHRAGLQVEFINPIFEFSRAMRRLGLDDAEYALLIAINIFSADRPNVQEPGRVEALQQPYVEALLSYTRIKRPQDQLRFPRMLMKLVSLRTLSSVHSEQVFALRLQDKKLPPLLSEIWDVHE
Procedure, shortened: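 Transient transfection HepG2 (multiplexed RTUs, GAL4-UAS); NR-Gal4 chimera; 24 h exposure; RNA → RT-PCR → 6-FAM primer extension → HpaI → CE; increase vs DMSO.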

[11] = target: Hepatocyte nuclear factor 4-alpha (Homo sapiens) (UniProt P41235); test: ATG_HNF4a_TRANS: Attagene TRANS-FACTORIAL HepG2 Assay for human Hepatocyte Nuclear Factor 4 alpha (HNF4a) (AID 2282982); details: HepG2 HNF4a transactivation reporter, mRNA readout
Procedure, shortened: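 Readout is fluorescent reporter-transcript fragments resolved by capillary electrophoresis after RT-PCR from HepG2 cells dosed for 24 h. Cells carried transfected GAL4-UAS reporter constructs measuring exogenous NR-GAL4 chimera activity; DMSO served as baseline.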

[12] = ATG_M_06_TRANS: Attagene TRANS-FACTORIAL HepG2 Assay for M06 Transcription Factor (Internal Marker) (AID 2282983); details: HepG2 Attagene TRANS M06 internal marker reporter;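 note: reporter transcript level by RT-PCR then capillary electrophoresis fluorescence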
Procedure, shortened: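 Internal-marker background readout from a multiplexed TRANS reporter system in HepG2; 24 h dosing; mRNA induction quantified by RT-PCR plus capillary electrophoresis fluorescence; DMSO as negative control and baseline.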

[13] = ATG_M_32_TRANS: Attagene TRANS-FACTORIAL HepG2 Assay for M32 Transcription Factor (Internal Marker) (AID 2282984); details: HepG2 Attagene TRANS M32 internal marker reporter;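 note: transcript level of a background control reporter unit measured by RT-PCR and capillary electrophoresis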
Procedure, shortened: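 Measures reporter mRNA induction in human HepG2 liver cells after 24 h chemical treatment. Transcripts from transiently transfected GAL4-UAS reporter units are amplified, fluorescently labelled and sized by capillary electrophoresis; gain of signal relative to DMSO.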

[14] = target: Nuclear receptor subfamily 4 group A member 2 (Homo sapiens) (UniProt P43354); test: ATG_NURR1_TRANS: Attagene TRANS-FACTORIAL HepG2 Assay for human Nuclear Receptor Related Protein 1 (NURR1) (AID 2282985); details: HepG2 Attagene TRANS reporter, mRNA readout
Nuclear receptor subfamily 4 group A member 2 (Homo sapiens), sequence (P43354 whole entry, looked up, the tested form may be a part): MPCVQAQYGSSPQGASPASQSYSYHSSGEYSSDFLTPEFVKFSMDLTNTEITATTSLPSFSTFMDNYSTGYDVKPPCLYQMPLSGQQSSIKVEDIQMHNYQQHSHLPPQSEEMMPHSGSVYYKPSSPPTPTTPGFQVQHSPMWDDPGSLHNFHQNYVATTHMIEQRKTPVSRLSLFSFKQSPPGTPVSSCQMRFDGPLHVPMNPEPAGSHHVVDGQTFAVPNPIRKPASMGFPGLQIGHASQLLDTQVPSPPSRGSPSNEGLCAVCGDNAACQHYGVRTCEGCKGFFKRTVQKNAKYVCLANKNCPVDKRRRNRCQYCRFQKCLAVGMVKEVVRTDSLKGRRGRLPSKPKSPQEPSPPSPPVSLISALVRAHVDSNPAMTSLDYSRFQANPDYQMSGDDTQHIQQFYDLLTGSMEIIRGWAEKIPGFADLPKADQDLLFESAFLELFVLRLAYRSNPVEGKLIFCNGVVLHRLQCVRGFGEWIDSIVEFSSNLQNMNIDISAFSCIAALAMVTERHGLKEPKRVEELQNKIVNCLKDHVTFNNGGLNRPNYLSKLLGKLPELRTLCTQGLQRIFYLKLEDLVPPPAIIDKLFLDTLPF
Procedure, shortened: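 Transient transfection of HepG2, human liver cells, with multiple GAL4-UAS reporter transcription units. Cells dosed 24 h, RNA isolated, reverse-transcribed, PCR-amplified, FAM-labelled, HpaI-digested, sized by capillary electrophoresis. DMSO served as negative control.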

[15] = target: Transcriptional activator Myb (Homo sapiens) (UniProt P10242); test: ATG_Myb_CIS: Attagene CIS-FACTORIAL HepG2 Assay for human Myeloblastosis (Myb) Proto-Oncogene Transcription Factor (AID 2282986; active = hit-call score of the fitted dose curve at least 0.9, where 1 is the maximum; inactive = score below 0.9); details: HepG2 Attagene CIS-FACTORIAL Myb reporter transcription; actives raise or lower the signal
Transcriptional activator Myb (Homo sapiens), sequence (P10242 whole entry, looked up): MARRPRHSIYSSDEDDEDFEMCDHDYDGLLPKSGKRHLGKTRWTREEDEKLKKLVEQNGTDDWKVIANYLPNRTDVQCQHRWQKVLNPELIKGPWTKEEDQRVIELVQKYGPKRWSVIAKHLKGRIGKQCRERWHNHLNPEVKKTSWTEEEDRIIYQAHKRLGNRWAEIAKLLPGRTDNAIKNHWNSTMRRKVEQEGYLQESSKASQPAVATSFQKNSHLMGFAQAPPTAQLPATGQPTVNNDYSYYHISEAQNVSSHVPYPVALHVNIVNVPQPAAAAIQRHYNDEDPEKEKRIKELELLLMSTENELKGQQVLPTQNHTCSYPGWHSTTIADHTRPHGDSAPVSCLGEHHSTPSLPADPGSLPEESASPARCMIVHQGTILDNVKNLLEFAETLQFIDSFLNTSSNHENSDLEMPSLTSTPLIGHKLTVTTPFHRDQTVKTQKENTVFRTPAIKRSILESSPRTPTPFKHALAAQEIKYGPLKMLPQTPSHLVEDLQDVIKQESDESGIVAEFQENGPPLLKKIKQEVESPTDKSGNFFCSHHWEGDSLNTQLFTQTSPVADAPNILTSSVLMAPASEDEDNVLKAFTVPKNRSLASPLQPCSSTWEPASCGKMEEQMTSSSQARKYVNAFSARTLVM
Procedure, shortened: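 Using HepG2 liver cells bearing transiently transfected cis-promoter reporter constructs, the assay measures induction or loss of reporter mRNA after 24 hours of dosing. Detection used fluorescently labeled RT-PCR products separated by capillary electrophoresis.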

[16] = target: Steroid hormone receptor ERR1 (Homo sapiens) (UniProt P11474); test: ATG_ERRa_TRANS: Attagene TRANS-FACTORIAL HepG2 Assay for human Estrogen-Related Receptor alpha (ERRa) (AID 2282971); details: HepG2 Attagene TRANS reporter, ERRa transactivation
Procedure, shortened: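 Signal gain relative to DMSO for an ERRa-Gal4 chimeric receptor, read as reporter mRNA by RT-PCR/capillary electrophoresis. Human HepG2 liver cells, transient multiplex reporter transfection, 24 h chemical exposure.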

[17] = ATG_M_19_TRANS: Attagene TRANS-FACTORIAL HepG2 Assay for M19 Transcription Factor (Internal Marker) (AID 2282974); details: HepG2 Attagene TRANS-FACTORIAL M19 internal marker reporter
Procedure, shortened: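 Multiplexed TRANS format: HepG2 liver cells bearing transient GAL4-UAS reporter units, chemical treatment 24 h, reporter transcripts quantified by RT-PCR plus capillary electrophoresis. DMSO defines baseline.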

[18] = ATG_GAL4_TRANS: Attagene TRANS-FACTORIAL HepG2 Assay for GAL4 (Internal Marker) (AID 2282976); details: HepG2 Attagene TRANS GAL4 internal marker reporter
Procedure, shortened: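 Liver HepG2 line bearing multiplexed GAL4-UAS reporter constructs; 24 h chemical treatment. Transcripts were quantified as fluorescent fragments on capillary electrophoresis after RT-PCR and HpaI cut, with activity fitted upward from DMSO.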

[19] = target: Nuclear respiratory factor 1 (Homo sapiens) (UniProt Q16656); test: ATG_NRF1_CIS: Attagene CIS-FACTORIAL HepG2 Assay for human Nuclear Respiratory Factor 1 (NRF1) Orphan Gene (AID 2282987; active = hit-call score of the fitted dose curve at least 0.9, where 1 is the maximum; inactive = score below 0.9); details: HepG2 NRF1 cis-element reporter, Attagene multiplex; actives raise or lower the signal
Nuclear respiratory factor 1 (Homo sapiens), sequence (Q16656 whole entry, looked up): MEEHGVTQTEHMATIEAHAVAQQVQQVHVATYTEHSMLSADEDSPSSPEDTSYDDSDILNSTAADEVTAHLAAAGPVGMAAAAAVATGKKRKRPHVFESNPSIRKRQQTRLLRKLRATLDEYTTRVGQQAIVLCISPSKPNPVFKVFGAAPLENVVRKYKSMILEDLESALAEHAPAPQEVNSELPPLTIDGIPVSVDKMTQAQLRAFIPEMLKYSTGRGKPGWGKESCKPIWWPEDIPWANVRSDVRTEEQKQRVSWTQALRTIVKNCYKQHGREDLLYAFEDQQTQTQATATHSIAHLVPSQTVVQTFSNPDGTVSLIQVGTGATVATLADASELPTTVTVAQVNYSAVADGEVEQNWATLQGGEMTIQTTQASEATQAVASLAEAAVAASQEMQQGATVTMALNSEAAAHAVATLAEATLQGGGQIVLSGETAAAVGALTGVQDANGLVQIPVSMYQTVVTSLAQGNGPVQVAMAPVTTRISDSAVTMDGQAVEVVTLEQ
Procedure, shortened: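 Reporter mRNA induction or loss in HepG2 cells after 24 h dosing; cis-regulated reporter constructs report endogenous transcription-factor activity. Quantified by RT-PCR/capillary electrophoresis fluorescence, DMSO-referenced.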

Measured: AC50

CCCCCCCCOC(=O)c1cc(O)c(O)c(O)c1
active: [5] 20 µM | [8] 43 µM | [9] 52.2 µM | [14] 24.2 µM
not listed: [16] | [17] | [18] | [19]
inactive: all other assays above

CC(C)(O)c1ccc(CNC(=O)c2cccnc2Oc2ccc3nonc3c2)cc1
active: [3] 33.2 µM | [7] 48.6 µM
not listed: [8] | [9] | [11] | [17] | [18] | [19]
inactive: all other assays above

O=C(O)Cn1c(=O)n(Cc2ccc(Br)cc2F)c(=O)c2ccc(Cl)cc21
active: [3] 27 µM
not listed: [9] | [10] | [11] | [13] | [16] | [18]
inactive: all other assays above
